Assay results reported in PubChem BioAssay (NCATS).
Where “and” joins values, the source holds several entries; their conditions need not be identical. Equal entries are not always repeated. Records with an inconclusive call do not appear. Where a call stands in place of a potency, no number is given. Calls of active or inactive are those of the source. Unless noted, calls follow the shape of the dose curve; as a rule, active = well fitted curve in the direction sought with a large enough effect; inconclusive = small, poorly fitted or top-dose-only effect, or another doubt; inactive = no such curve, though single readings can be large; an effect the other way counts as inactive or inconclusive.

Tests used:
[1] = Validation of Assay for Modulators of Lamin A Splicing (AID 1459; active = well fitted curve in the direction sought with a large enough effect in the signal ratio; the % refers to the signal ratio;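 also: cells exposed to compound for two days before reading; ratio rise marks activators and ratio drop marks inhibitors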)
Method in brief: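 Readout: ratio of GFP (500-530 nm) to RFP (575-640 nm) total object intensity by 488 nm laser-scanning cytometry after 48 hrs. Cells were HeLa S3 clones carrying lamin A-EGFP minigene plus DsRed2 viability reporter; vehicle 0.5% DMSO final.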

[2] = biological target: DNA repair nuclease/redox regulator APEX1 (Homo sapiens) (UniProt P27695); assay: qHTS Validation Assay for Inhibitors of the Human Apurinic/apyrimidinic Endonuclease 1 (APE1) (AID 1705;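 also: TAMRA fluorescence gain over two minutes as APE1 cuts a quenched THF abasic duplex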)
Method in brief: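 Read-out: TAMRA fluorescence (525 nm ex, 598 nm em) from cleavage of a quenched THF abasic-site duplex, 50 nM final; activity taken as intensity change between third and first of three reads 60 s apart.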

[3] = Counterscreen for APE1 Inhibitors: Fluorescent Dye Displacement Validation Assay (AID 1707)
Method in brief: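 Reaction mixture of 250 nM Thiazole Orange and 50 nM double-stranded abasic-site DNA was dispensed, compounds were pin-transferred, and fluorescence was read at endpoint (480 nm ex, 540 nm em). Reduced fluorescence indicated dye displacement by DNA binding.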

[4] = qHTS for differential inhibitors of proliferation of Plasmodium falciparum line 7G8 (AID 1815);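 also: parasite growth measured after three days of incubation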; also: potency is read from the fitted curve at half-maximal effect
[5] = qHTS for differential inhibitors of proliferation of Plasmodium falciparum line GB4 (AID 1816); settings: Potency: Plasmodium falciparum GB4 proliferation inhibition;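 also: parasite growth measured after 72 h incubation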; also: potency is read from the fitted curve at half-maximal effect
[6] = qHTS for differential inhibitors of proliferation of Plasmodium falciparum line W2 (AID 1883); settings: Potency: Plasmodium falciparum W2 proliferation inhibition;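 also: parasites grown with compound for 72 h before lysis and staining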; also: potency is read from the fitted curve at half-maximal effect
[7] = qHTS for differential inhibitors of proliferation of Plasmodium falciparum line HB3 (AID 1886); settings: Potency: Plasmodium falciparum HB3 proliferation inhibition;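 also: parasites grown with compound for 72 h before SYBR Green readout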; also: potency is read from the fitted curve at half-maximal effect
[8] = biological target: Ferritin light chain (Equus caballus) (UniProt P02791); assay: qHTS Validation Assay for Identification of Novel General Anesthetics (AID 2323)
Method in brief: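 10 uM horse-spleen apoferritin + 1-AMA (50% saturated, PBS); cpd pin-transferred, 10 min RT. Ex 380/Em 535 nm endpoint. Activity normalized between free 1-AMA and 1-AMA/apoferritin; 4-parameter Hill fit of concentration-response.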

[9] = biological target: ATP-dependent DNA helicase Q1 (Homo sapiens) (UniProt P46063); assay: qHTS Validation Assay for Inhibitors of RecQ-Like Dna Helicase 1 (RECQ1) (AID 2353)
Method in brief: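 RECQ1T1 50 nM; forked duplex (20 bp + 30-nt ss tails) 200 nM, ATP 2 mM final; pH 8.0, 2 mM MgCl2, 2.5 ug/ml poly(dI-dC); 15 min compound preincubation; discontinuous kinetic read over 2 h at RT.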

[10] = biological target: RecQ-like DNA helicase BLM (Homo sapiens) (UniProt P54132); assay: qHTS Validation Assay for Inhibitors of Bloom's syndrome helicase (BLM) (AID 2364)
Method in brief: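 BLM 50 nM in 25 mM Tris-HCl pH 8.0, 5 mM NaCl, 2 mM MgCl2, 1 mM DTT, 0.01% Tween-20, 2.5 ug/ml poly(dI-dC); 15 min cpd preinc, RT. Start: 200 nM forked DNA + 2 mM ATP (final). TAMRA read, 2 reads 2 h apart.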

[11] = biological target: alpha-glucosidase (Oryza sativa, rice) (UniProt Q653V4); assay: Counterscreen for Glucocerebrosidase Inhibitors: qHTS Assay for Rice alpha-Glucosidase at pH 5.0 (AID 997)
Method in brief: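 Endpoint fluorogenic assay at pH 5.0: compounds (0.7 nM to 77 uM) titrated against 4 nM rice enzyme and 400 uM 4-MU-alpha-glucoside for 20 min at room temperature; NaOH/glycine stop, read ex 365/em 440 nm, Hill-fitted AC50.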

[12] = qHTS for differential inhibitors of proliferation of Plasmodium falciparum line 3D7 (AID 1876); also: potency is read from the fitted curve at half-maximal effect
[13] = Cell Viability - LYMP1-002 - Assay at 40 hr (AID 994); also: nearly all actives have a fitted effect of over 60% in size
Method in brief: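 Cells are plated at 2500 per well and rested 5 hr at 37 C. Compounds are added and incubated 40 hr at 37 C. CellTiter-Glo reagent is added for 30 min at room temperature before luminescence is read.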

[14] = qHTS for differential inhibitors of proliferation of Plasmodium falciparum line D10 (AID 1877);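 also: parasites grown with compound for 72 h before DNA staining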; also: potency is read from the fitted curve at half-maximal effect
[15] = qHTS Assay for Modulators of Human Peripheral Myelin Protein 22 (PMP22) Expression/Activity (AID 1967; active = well fitted curve in the direction sought with a large enough effect in the signal ratio; the % refers to the signal ratio)
Method in brief: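 Mouse MSC80 Schwann line, Pmp22 promoter–CBG68 reporter, EF-alpha–CBR internal control. 24h compound exposure, 37 °C/5% CO2, DMEM + 10% FBS. Readout: corrected green/red luminescence ratio, normalized to untreated cells; concentration-response curves fitted and classified.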

[16] = biological target: Endonuclease 4 (Escherichia coli (strain K12)) (UniProt P0A6C1); assay: Counterscreen for APE1 Inhibitors: qHTS Validation Assay for Inhibitors of Endonuclease IV (AID 1708)
Method in brief: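 Enzyme (2 nM) + compound, 15 min RT; add 50 nM TAMRA/BHQ-2 THF-site dsDNA; kinetic read ex525/em598, 3 reads/60 s; activity = read 3 − read 1. Buffer Tris pH 7.5, 50 mM NaCl, 2 mM MgCl2, DTT, Tween-20.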

[17] = qHTS for differential inhibitors of proliferation of Plasmodium falciparum line Dd2 (AID 1882); settings: Potency: Plasmodium falciparum Dd2 proliferation inhibition; also: nearly all actives have a fitted effect of over 65% in size; also: potency is read from the fitted curve at half-maximal effect
Method in brief: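 SYBR Green DNA fluorescence (ex 485, em 535 nm) after overnight lysis quantifies parasite growth; compound exposure lasted 72 h at 37 C on infected red cells at 2.5% hematocrit, 0.3% parasitemia (final). Artemisinin 0.29 uM and vehicle wells define normalization.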

[18] = qHTS Assay for Lipid Storage Modulators (AID 1519; calls by dose curve); settings: Drosophila S3 cells, BODIPY lipid droplet/cell ratio, laser cytometry, cells loaded with oleic acid; for activity change, negative = inhibition: at 57.5 µM (top of the series)
Method in brief: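 Cells seeded at 5,000 per well were treated with compounds over a concentration series and loaded with oleic acid (400 uM, as added). Lipid droplet fluorescence (488 nm excitation, 500-530 nm channel) was read by laser-scanning cytometry and normalized to 20 uM Triacsin C.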

[19] = measured here: cell count channel max response
[20] = measured here: lipid channel max response

DNA repair nuclease/redox regulator APEX1 (Homo sapiens), sequence (P27695 whole entry, looked up): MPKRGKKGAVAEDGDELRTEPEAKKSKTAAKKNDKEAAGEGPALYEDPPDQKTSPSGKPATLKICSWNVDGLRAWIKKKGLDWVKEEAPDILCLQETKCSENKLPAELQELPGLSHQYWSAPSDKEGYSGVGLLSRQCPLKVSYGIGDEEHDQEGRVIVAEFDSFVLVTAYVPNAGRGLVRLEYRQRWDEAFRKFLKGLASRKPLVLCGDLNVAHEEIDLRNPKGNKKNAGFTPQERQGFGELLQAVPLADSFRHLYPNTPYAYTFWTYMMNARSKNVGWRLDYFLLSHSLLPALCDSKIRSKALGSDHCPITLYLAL
ATP-dependent DNA helicase Q1 (Homo sapiens), sequence (P46063 whole entry, looked up): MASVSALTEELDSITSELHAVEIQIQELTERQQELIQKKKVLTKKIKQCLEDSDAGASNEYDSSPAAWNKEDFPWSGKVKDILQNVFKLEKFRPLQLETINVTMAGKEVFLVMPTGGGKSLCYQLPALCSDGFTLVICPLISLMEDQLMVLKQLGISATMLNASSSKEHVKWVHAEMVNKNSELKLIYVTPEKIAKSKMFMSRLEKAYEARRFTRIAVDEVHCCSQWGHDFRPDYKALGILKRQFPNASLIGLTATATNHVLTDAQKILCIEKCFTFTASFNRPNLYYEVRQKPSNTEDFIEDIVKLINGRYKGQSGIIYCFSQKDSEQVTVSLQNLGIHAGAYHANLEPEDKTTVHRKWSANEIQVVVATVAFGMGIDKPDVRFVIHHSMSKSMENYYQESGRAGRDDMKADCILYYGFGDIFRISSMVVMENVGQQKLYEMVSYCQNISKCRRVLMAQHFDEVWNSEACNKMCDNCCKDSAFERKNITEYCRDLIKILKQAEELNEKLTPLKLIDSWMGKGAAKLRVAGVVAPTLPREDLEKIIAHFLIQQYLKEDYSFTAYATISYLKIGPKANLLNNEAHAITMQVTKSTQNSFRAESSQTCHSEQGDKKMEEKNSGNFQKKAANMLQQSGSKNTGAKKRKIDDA
Ferritin light chain (Equus caballus), sequence (P02791 2-175 limits assumed): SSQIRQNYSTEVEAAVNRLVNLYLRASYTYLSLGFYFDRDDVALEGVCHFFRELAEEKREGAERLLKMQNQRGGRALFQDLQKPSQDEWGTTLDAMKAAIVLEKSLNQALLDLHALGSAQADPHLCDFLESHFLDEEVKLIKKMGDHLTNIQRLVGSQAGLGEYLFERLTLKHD
RecQ-like DNA helicase BLM (Homo sapiens), sequence (P54132 whole entry, looked up): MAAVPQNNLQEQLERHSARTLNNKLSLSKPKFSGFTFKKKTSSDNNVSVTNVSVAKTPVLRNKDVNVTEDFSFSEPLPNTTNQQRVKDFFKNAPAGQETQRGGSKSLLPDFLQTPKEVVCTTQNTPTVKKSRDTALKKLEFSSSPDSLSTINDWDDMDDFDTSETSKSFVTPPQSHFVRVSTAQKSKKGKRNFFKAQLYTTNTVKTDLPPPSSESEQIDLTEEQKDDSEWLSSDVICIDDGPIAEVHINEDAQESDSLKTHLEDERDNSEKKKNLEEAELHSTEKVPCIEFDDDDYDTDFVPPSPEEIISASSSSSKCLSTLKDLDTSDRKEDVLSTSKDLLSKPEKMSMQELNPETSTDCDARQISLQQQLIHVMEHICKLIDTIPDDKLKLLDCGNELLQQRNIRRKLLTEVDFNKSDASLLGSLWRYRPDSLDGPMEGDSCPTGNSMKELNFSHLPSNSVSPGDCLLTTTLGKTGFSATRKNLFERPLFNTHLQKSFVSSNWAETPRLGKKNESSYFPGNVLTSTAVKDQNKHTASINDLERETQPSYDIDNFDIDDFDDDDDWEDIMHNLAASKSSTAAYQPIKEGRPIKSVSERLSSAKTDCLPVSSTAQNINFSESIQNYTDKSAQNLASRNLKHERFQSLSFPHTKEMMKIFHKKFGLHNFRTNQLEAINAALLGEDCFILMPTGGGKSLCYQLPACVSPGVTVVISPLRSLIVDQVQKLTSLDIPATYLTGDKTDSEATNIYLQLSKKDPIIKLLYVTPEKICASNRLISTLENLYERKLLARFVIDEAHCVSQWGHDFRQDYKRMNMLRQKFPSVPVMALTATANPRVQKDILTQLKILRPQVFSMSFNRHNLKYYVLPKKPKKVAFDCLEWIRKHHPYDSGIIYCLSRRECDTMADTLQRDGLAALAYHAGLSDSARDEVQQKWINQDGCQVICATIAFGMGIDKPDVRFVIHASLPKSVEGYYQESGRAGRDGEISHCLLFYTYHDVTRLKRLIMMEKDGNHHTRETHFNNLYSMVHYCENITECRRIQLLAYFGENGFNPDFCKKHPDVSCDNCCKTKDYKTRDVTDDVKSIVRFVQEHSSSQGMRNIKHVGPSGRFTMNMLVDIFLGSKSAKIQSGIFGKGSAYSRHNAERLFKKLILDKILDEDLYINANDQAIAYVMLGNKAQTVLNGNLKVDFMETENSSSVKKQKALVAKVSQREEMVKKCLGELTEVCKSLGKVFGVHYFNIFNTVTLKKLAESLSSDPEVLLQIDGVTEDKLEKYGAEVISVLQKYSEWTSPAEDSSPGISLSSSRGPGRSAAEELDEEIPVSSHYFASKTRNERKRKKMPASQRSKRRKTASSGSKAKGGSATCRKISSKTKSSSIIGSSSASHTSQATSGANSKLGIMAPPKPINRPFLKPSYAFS

SMILES	outcome [1]	Potency [2]	Potency [3]	Potency [4]	Potency [5]	Potency [6]	Potency [7]	Potency [8]	Potency [9]	Potency [10]	outcome [11]	Potency [12]	outcome [13]	Potency [14]	outcome [15]	Potency [16]	Potency [17]	activity change, negative = inhibition [18]	max response [18, 19]	max response [18, 20]
COc1cccc(OC)c1OCCNCC1CSc2ccccc2O1 (stereo not given)	inactive	inactive	inactive	7.94 µM (active)	4.47 µM (active)	3.98 µM (active)	12.6 µM (active)	inactive	inactive	inactive										
O=C1NC(=O)c2cc(Nc3ccccc3)c(Nc3ccccc3)cc21	inactive	inactive	inactive	8.91 µM (active)	10 µM (active)	10 µM (active)	8.91 µM (active)	inactive	inactive		inactive	12.6 µM (active)								
CC(=O)C(C)=O	inactive	inactive	inactive	inactive	inactive	inactive	inactive	inactive		inactive	inactive	inactive	inactive	inactive	inactive					
Cn1cc(C(=O)OCC2CCN(CCNS(C)(=O)=O)CC2)c2ccccc21	inactive		inactive	10 µM (active)		8.91 µM (active)		inactive	inactive	inactive	inactive									
CCCCCCN(CCCCCC)C(=O)Cc1c(-c2ccc(F)cc2)[nH]c2ccccc12	inactive		inactive	5.01 µM (active)	3.98 µM (active)	3.55 µM (active)	7.08 µM (active)		inactive		inactive	5.01 µM (active)		12.6 µM (active)		inactive	10 µM (active)			
CN(C)C(=O)/N=N/C(=O)N(C)C	inactive		inactive	inactive	inactive	inactive	inactive	inactive	inactive	inactive		inactive		inactive		inactive	inactive			
Cn1ccnc1	inactive	inactive	inactive	inactive	inactive	inactive	inactive	inactive	inactive	inactive	inactive	inactive		inactive	inactive		inactive			
COc1ccccc1N1CCN(CCCCN2C(=O)c3ccccc3C2=O)CC1	inactive	inactive	inactive	inactive		3.55 µM (active)		inactive	inactive	inactive	inactive	12.6 µM (active)		inactive	inactive		inactive			
COc1cc(N)c(Cl)cc1C(=O)OCCN1CCCCC1	inactive	inactive	inactive				inactive		inactive	inactive	inactive	inactive		inactive	inactive		inactive			
Cc1cccc(C)c1OCC(N)C(C)C (stereo not given)		inactive	inactive	11.2 µM (active)		0.708 µM (active)	inactive		inactive			inactive		inactive	inactive	inactive	4.47 µM (active)	0.702% (inactive)	60.7%	59.8%
NC(N)=NC(N)=Nc1ccccc1		inactive	inactive	inactive				inactive	inactive		inactive				inactive	inactive	inactive	-1.27% (inactive) and 5.81% (inactive)	10.6% and 8.56%	10.2% and 16.5%
N=C(N)SCCc1cnc[nH]1		inactive	inactive	inactive	inactive		inactive	inactive		inactive	inactive	inactive		inactive	inactive	inactive	inactive	2.03% (inactive)	1.98%	5.06%
NC1C=CC=C(C(=O)O)C1 (stereo not given)		inactive	inactive	inactive	inactive	inactive	inactive	inactive	inactive			inactive		inactive		inactive	inactive	2.8% (inactive)	4.79%	-17.7%
O=c1[nH]c2ccccc2c2ccccc12		inactive	inactive		inactive		inactive	inactive	inactive		inactive	inactive				inactive	inactive	1.72% (inactive)	17.8%	20.4%
CC(=O)NCCc1c[nH]c2ccc(O)cc12		inactive	inactive	inactive	inactive	inactive	inactive	inactive	inactive		inactive	inactive		inactive	inactive	inactive	inactive	10.9% (inactive)	15.4%	28.6%
N#C/C(=C\c1ccc(O)c(O)c1)C(=O)NCCCNC(=O)/C(C#N)=C/c1ccc(O)c(O)c1	inactive										inactive									
NCCC1CCCC(CCN)N1 (stereo not given)		inactive	inactive	inactive	inactive	inactive	inactive	inactive	inactive	inactive		inactive		inactive	inactive		inactive	-3.87% (inactive)	-16%	-17.4%
CC1CCN(CC[C@H]2CCCN2S(=O)(=O)c2cccc(O)c2)CC1		inactive	inactive		12.6 µM (active)	8.91 µM (active)	inactive	inactive	inactive					inactive	inactive	inactive		5.39% (inactive) and 1.08% (inactive)	7.6% and -15.4%	15.3% and -11.1%
